Assay results published in PubChem BioAssay (NCATS).
Several values for one entry are separate records, joined by “and”; a condition that tells them apart may be missing. Equal entries are not always repeated. Results filed as inconclusive are left out. Some compounds were tested as several samples or in several runs, with calls that do not always agree. Activity calls are given as the source filed them. Unless noted, the call rests on the fitted dose curve; in most records, active means well fitted cell-killing curve with a large enough effect; inconclusive means small, poorly fitted or top-dose-only effect; inactive means flat fitted curve, though single readings scatter.

How the values were obtained:
[1] = Cell Viability - LYMP2-017 (AID 972); further: series mostly up to about 92 µM; on the % scale 0 is the no-effect control and ±100 the full control effect; nearly all actives have a fitted effect of over 55% in size
Summary of the method: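 Luminescent ATP read-out (CellTiter-Glo, 30 min RT) reports viable cell number. Cells: human lymphoblastoid line, 2500 per well, 5 hr preincubation, 24 hr compound exposure at 37 C. AC50 is derived from qHTS concentration-response data using the standard Hill model.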

[2] = Cell Viability - LYMP2-019 (AID 973);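 further: 0% = DMSO alone and full effect = 92 µM tetraoctylammonium bromide; nearly all actives have a fitted effect of over 55% in size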
Summary of the method: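 qHTS, 1536-well; 2500 cells/well; 5 hr pre-incubation, 24 hr compound exposure, 37 C; CellTiter-Glo added, 30 min RT; luminescence read; AC50 via standard Hill equation.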

[3] = Cell Viability - LYMP2-021 (AID 974);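 further: compound exposure lasts 24 hours at 37 °C; on the % scale 0 is the no-effect control and ±100 the full control effect; nearly all actives have a fitted effect of over 55% in size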
Summary of the method: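 ATP luminescence (CellTiter-Glo, 30 min RT) after 24 h compound exposure at 37 C; 2500 human lymphoblastoid cells/well, 5 h settle beforehand. Cytotoxicity = concentration-dependent ATP drop, AC50 by Hill fit.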

[4] = Cell Viability - LYMP2-023 (AID 975);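 further: cellular ATP measured by luciferase luminescence as viability proxy; series mostly up to about 92 µM; plate controls were DMSO only for no effect and 92 µM tetraoctylammonium bromide control for full effect; nearly all actives have a fitted effect of over 55% in size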
Summary of the method: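 CellTiter-Glo luminescence after 30 min at room temperature; decrease in intracellular ATP reflects toxicity. Cells: human lymphoblastoid line, 2500/well, 24 hr compound exposure at 37 C. AC50 fitted to standard Hill equation from concentration-response.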

[5] = Cell Viability - LYMP2-025 (AID 976);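 further: series mostly up to about 92 µM; plate controls were DMSO only for no effect and tetraoctylammonium bromide control for full effect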
Summary of the method: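 CellTiter-Glo luminescence (cellular ATP) after 24 h compound exposure at 37 C; LYMP2-025 human lymphoblastoid cells, 2500/well, complete medium. Tetraoctylammonium bromide positive control. AC50 by Hill equation fit of qHTS concentration-response.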

[6] = Cell Viability - LYMP2-002 (AID 977);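 further: series mostly up to about 92 µM; plate controls were DMSO only for no effect and 92 µM tetraoctylammonium bromide for full effect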
Summary of the method: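 Human lymphoblastoid cells (2500/well) in complete medium were preincubated 5 hr at 37 C, then exposed to compounds for 24 hr at 37 C. Intracellular ATP was read by CellTiter-Glo luminescence; AC50 came from Hill-equation concentration-response fits.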

[7] = Cell Viability - LYMP2-006 (AID 978); further: series mostly up to about 92 µM; on the % scale 0 is the no-effect control and ±100 the full control effect; nearly all actives have a fitted effect of over 60% in size
Summary of the method: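 Potency values are Hill-fit AC50s for decreases in intracellular ATP (CellTiter-Glo luminescence). LYMP2-006 lymphoblastoid cells, 2500 per well, were exposed to compound in complete culture medium for 24 hr at 37 C.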

[8] = Cell Viability - LYMP2-007 (AID 979);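 further: cells exposed to compound for 24 h before reading; 0% = DMSO only and the negative end = 92 µM tetraoctylammonium bromide; nearly all actives have a fitted effect of over 60% in size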
Summary of the method: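 qHTS cytotoxicity: 2500 cells/well, 5 hr 37 C settle, compound 24 hr 37 C, CellTiter-Glo 30 min RT, luminescence. Decrease in ATP = toxicity. AC50 by standard Hill equation; tetraoctylammonium bromide positive control.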

[9] = Cell Viability - LYMP2-008 (AID 980); further: on the % scale 0 is the no-effect control and ±100 the full control effect; nearly all actives have a fitted effect of over 60% in size
Summary of the method: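 Luminescent ATP read-out (CellTiter-Glo, 30 min RT) after 24 hr compound exposure at 37 C of human lymphoblastoid cells in complete medium. Decrease in ATP taken as cytotoxicity; AC50 derived by standard Hill fit of qHTS concentration-response data.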

[10] = Cell Viability - LYMP2-010 (AID 981)
Summary of the method: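 qHTS cytotoxicity, 1536-well: 2500 cells/well, 5 hr settle, 24 hr compound at 37 C, CellTiter-Glo 30 min RT, luminescence read. Decrease in ATP = toxicity; AC50 via standard Hill equation. Positive control tetraoctylammonium bromide.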

[11] = Cell Viability - LYMP2-012 (AID 982)
[12] = Cell Viability - LYMP2-014 (AID 983);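 further: series mostly up to about 92 µM; plate controls were DMSO only for no effect and 92 µM tetraoctylammonium bromide for full effect; nearly all actives have a fitted effect of over 50% in size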
Summary of the method: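 2500 cells/well, 5 hr 37 C; cpd 24 hr 37 C, complete medium; CellTiter-Glo 30 min RT, luminescence; ATP loss = toxicity; AC50 via Hill eqn; tetraoctylammonium bromide positive control.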

[13] = Cell Viability - LYMP2-016 (AID 984)
Summary of the method: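 Cytotoxicity was scored by luminescent ATP content (CellTiter-Glo) after 24 h compound exposure at 37 C of a human lymphoblastoid line at 2500 cells/well. Concentration-response data were fitted to the Hill equation for AC50.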

[14] = Cell Viability - LYMP2-018 (AID 985);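 further: plate controls were DMSO only for no effect and tetraoctylammonium bromide at 92 µM for full effect; nearly all actives have a fitted effect of over 50% in size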
Summary of the method: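 2500 cells/well; 5 hr 37 C; cmpd 24 hr 37 C, complete medium; CellTiter-Glo 30 min RT; luminescence. Tetraoctylammonium bromide positive control. AC50 via Hill fit.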

[15] = Cell Viability - LYMP2-020 (AID 986)
Summary of the method: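 qHTS, 2500 cells/well; 5 hr then 24 hr compound exposure, 37 C; CellTiter-Glo luminescence after 30 min RT; ATP decrease taken as cytotoxicity; AC50 via Hill equation; tetraoctylammonium bromide positive control.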

[16] = Cell Viability - LYMP2-022 (AID 987)
Summary of the method: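 Luminescent ATP read-out (CellTiter-Glo, 30 min, RT) after 24 hr, 37 C compound exposure of 2500 human lymphoblastoid cells/well in complete medium. Cytotoxicity taken as concentration-dependent ATP loss; AC50 from standard Hill equation.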

[17] = Cell Viability - LYMP2-024 (AID 988);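 further: plate controls were DMSO only for no effect and 92 µM tetraoctylammonium bromide for full effect; nearly all actives have a fitted effect of over 60% in size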
Summary of the method: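 ATP-based luminescence (CellTiter-Glo, 30 min RT) after 24 h compound exposure at 37 C of 2500 lymphoblastoid cells/well; decrease in ATP taken as cytotoxicity. qHTS concentration-response fitted to standard Hill equation for AC50.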

[18] = Cell Viability - LYMP2-026 (AID 989); further: on the % scale 0 is the no-effect control and ±100 the full control effect; nearly all actives have a fitted effect of over 50% in size
Summary of the method: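 qHTS cytotoxicity: 2500 cells/well, 5 hr 37 C, compound 24 hr 37 C, CellTiter-Glo 30 min RT, luminescence. Tetraoctylammonium bromide positive control. AC50 via standard Hill fit.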

[19] = Cell Viability - LYMP1-002 - Assay at 24 hr (AID 993); further: on the % scale 0 is the no-effect control and ±100 the full control effect
Summary of the method: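 CellTiter-Glo luminescence (intracellular ATP) after 24 h compound exposure, 37 C, in LYMP1-002 human lymphoblastoid cells; decreased ATP taken as cytotoxicity. AC50 from standard Hill fit of concentration-response curves.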

[20] = Cell Viability - LYMP1-002 - Assay at 40 hr (AID 994)
Summary of the method: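 qHTS cytotoxicity; 2500 cells/well, 5 hr 37 C settle, compound 40 hr 37 C. CellTiter-Glo, 30 min RT, luminescence (ATP). Concentration-response, Hill fit → AC50. Pos. ctrl tetraoctylammonium bromide.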

[21] = molecular target: Bile acid receptor (Homo sapiens) (UniProt Q96RI1); assay: qHTS assay for small molecule antagonists of farnesoid X receptor signaling (AID 588526; calls by dose curve; further: potency means the concentration at half of the fitted maximal effect)
Sequence of Bile acid receptor (Homo sapiens) (Q96RI1 whole entry, looked up): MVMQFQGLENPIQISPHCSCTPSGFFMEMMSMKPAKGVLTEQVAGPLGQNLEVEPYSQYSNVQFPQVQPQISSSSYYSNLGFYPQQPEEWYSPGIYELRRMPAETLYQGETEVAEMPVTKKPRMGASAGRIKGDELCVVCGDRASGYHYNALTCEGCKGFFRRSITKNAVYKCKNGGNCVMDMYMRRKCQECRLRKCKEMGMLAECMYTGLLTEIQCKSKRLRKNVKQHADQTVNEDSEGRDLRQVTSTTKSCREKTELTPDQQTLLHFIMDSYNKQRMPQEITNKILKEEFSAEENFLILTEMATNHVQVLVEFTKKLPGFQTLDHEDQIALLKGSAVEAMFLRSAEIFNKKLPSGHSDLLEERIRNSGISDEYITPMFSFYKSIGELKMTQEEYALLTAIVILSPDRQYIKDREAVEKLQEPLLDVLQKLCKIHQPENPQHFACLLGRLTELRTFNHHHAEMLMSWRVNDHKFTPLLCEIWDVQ
Summary of the method: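 Beta-lactamase reporter antagonist mode: HEK293T FXR-UAS-bla cells, titrated compound, CDCA stimulation, 16 h 37 C, CCF4 dye 2 h RT. Data normalized to CDCA 50 uM and DMSO; Hill-fit IC50.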

[22] = molecular target: Glucocorticoid receptor (Homo sapiens) (UniProt P04150); assay: qHTS assay for small molecule agonists of glucocorticoid receptor signaling (AID 588532; active means well fitted curve in the direction sought with a large enough effect in the signal ratio, with a control signal flat; the % refers to the signal ratio;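 further: 100% = dexamethasone at 0.1 µM and 0% = DMSO only wells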); conditions: HeLa MMTV-bla, beta-lactamase ratio, agonist, 18 h; stronger effect = higher value; percent of dexamethasone control, DMSO zero
Sequence of Glucocorticoid receptor (Homo sapiens) (P04150 whole entry, looked up): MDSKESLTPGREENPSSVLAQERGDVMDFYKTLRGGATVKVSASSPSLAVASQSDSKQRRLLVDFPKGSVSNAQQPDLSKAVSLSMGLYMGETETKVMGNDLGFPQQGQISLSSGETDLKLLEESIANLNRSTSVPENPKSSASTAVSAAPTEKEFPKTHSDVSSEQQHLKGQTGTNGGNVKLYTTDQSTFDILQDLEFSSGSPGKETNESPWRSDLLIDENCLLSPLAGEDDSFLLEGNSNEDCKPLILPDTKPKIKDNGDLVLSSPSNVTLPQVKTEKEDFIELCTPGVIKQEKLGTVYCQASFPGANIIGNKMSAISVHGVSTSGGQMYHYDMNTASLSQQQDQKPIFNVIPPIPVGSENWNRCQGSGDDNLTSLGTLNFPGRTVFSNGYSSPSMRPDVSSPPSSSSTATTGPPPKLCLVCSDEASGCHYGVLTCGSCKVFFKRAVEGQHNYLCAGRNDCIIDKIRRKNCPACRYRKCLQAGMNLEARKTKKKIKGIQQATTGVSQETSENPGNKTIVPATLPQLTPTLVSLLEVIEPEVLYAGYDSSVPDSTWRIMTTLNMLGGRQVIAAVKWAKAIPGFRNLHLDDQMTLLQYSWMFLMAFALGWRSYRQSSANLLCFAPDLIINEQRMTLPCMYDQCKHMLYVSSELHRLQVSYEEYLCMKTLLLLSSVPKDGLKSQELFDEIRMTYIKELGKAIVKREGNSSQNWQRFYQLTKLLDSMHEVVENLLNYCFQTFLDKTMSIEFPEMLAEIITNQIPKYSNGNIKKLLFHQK
Summary of the method: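 Agonist-mode qHTS: GRE-driven beta-lactamase in HeLa cells exposed 18 h to titrated compounds (up to 92 uM), then CCF4 ratio read after 2 h at RT; Hill-fitted EC50, efficacy relative to 0.1 uM dexamethasone.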

[23] = molecular target: Glucocorticoid receptor (Homo sapiens) (UniProt P04150); assay: qHTS assay for small molecule antagonists of glucocorticoid receptor signaling (AID 588533; active means well fitted inhibition curve with a large enough effect in the signal ratio, with a control signal flat, not every such curve was filed as active; the % refers to the signal ratio;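 further: cells stimulated with 2 nM dexamethasone as agonist; potency means the concentration at half of the fitted maximal effect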)
Summary of the method: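 Antagonist-mode qHTS: compound titrations added to GRE-bla HeLa cells, then dexamethasone 2 nM final; 18 h, 37 C. CCF4 FRET fluorescence normalized to dexamethasone and DMSO; IC50 from Hill fit.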

CC(C)(c1cc(Br)c(O)c(Br)c1)c1cc(Br)c(O)c(Br)c1
active: Potency [23] 44.7 µM
28.2 µM (active) and inactive: Potency [21]
inactive: outcome [1] | outcome [2] | outcome [3] | outcome [4] | outcome [5] | outcome [6] | outcome [7] | outcome [8] | outcome [9] | outcome [10] | outcome [11] | outcome [12] | outcome [13] | outcome [14] | outcome [15] | outcome [16] | outcome [17] | outcome [18] | outcome [19] | outcome [20] | activation [22] -10.8% and 25.4% and -11.2%
